From the supplement of paper PMC3334620
The full ranking holds about 33,000 sequences; the median of “E-score (-0.5 to 0.5)” is about -0.016, and the highest 2% start at about 0.32. This excerpt belongs to a sample that is enriched for the highest values.

Target: T1, Stp1 (UniProt B3LFK1)
T1 sequence: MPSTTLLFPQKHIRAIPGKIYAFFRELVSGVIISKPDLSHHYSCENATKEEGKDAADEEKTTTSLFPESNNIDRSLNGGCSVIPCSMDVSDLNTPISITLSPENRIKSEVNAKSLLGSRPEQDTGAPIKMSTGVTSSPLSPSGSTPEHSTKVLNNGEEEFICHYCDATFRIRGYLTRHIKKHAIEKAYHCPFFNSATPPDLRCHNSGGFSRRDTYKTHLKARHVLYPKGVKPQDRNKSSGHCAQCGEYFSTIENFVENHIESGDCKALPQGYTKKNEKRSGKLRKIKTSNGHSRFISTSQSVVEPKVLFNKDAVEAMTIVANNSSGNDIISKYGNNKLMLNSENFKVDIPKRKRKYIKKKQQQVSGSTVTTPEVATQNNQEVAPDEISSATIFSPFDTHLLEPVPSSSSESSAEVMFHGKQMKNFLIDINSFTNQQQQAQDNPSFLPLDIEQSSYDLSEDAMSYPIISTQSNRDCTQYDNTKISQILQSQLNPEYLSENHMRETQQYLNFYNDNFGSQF
Experiment: PBM E-score (8-mer binding enrichment) (E-score (-0.5 to 0.5)); higher = stronger / more preferred TF binding
Conditions: protein concentration: 200 nM; construct: GST-full length
Procedure: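 Universal 'all 10-mer' protein binding microarrays (Agilent AMADID 015681) probed with GST-tagged S. cerevisiae TFs (full-length or DBD) made by in vitro transcription/translation (PURExpress), about 100-200 nM. Bound TF was detected with fluorescent anti-GST. Each ungapped 8-mer (which stands for itself and its reverse complement) is scored by the PBM enrichment score (E-score), a modified Wilcoxon-Mann-Whitney statistic from -0.5 to +0.5, computed with the Universal PBM Analysis Suite. Scale: above 0.35 generally sequence-specific binding.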

| Sequence | PBM E-score |
| --- | --- |
| CGGTGCAG | -0.0834 |
| CGGCGTCC | 0.376 |
| AACGGCCT | 0.151 |
| GCCATGCC | 0.324 |
| ACGGCTGG | 0.139 |
| ACATTCAC | -0.0143 |
| ATGCGCGG | 0.307 |
| AGATCAGG | -0.173 |
| AAGGCGAG | -0.158 |
| AACGCCGT | 0.482 |
| ATACCACA | 0.0264 |
| CTAATGCC | 0.221 |
| AAGACGCT | -0.13 |
| TACCGTAA | 0.0576 |
| CTACGGCC | 0.126 |
| AGTCGATG | -0.194 |
| GAGCTCTA | -0.101 |
| CAGCTCTC | -0.325 |
| TGGCGCAA | 0.298 |
| CAACGGCG | 0.429 |
| GCAACTAA | 0.263 |
| ACGGCAGG | 0.343 |
| ATCTAGCG | -0.0611 |
| AGCACGAA | 0.0412 |
| ACGGCTCC | 0.449 |
| CCTGCTCC | 0.0227 |

| Sequence | PBM E-score |
| --- | --- |
| ATATGCCA | 0.153 |
| CGCCTCAC | 0.395 |
| GGGAGACC | -0.355 |
| GCCCTACA | 0.0881 |
| ACCTACAT | -0.177 |
| CGGCACAG | 0.398 |
| CGCGATTC | 0.118 |
| CGCCACAG | -0.0135 |
| GGAGTCAC | -0.236 |
| ACCGTGTA | 0.0338 |
| TGCCAGCA | 0.01 |
| CGGCACAA | 0.405 |
| ATGCTGAC | -0.0531 |
| ACATTAAT | 0.0799 |
| AAGGCGAC | 0.224 |
| CTGCCGTC | 0.299 |
| AAACGGAG | 0.18 |
| AGGCTAAG | -0.0187 |
| AAAGAAAT | 0.128 |
| ATTTGGTA | 0.144 |
| ACCATCAA | -0.149 |
| CCGTATCG | 0.215 |
| CCTCTACC | -0.24 |
| AAGCATCT | -0.17 |
| ACAAAGTG | -0.0329 |
| CCCTAAAC | -0.193 |

| Sequence | PBM E-score |
| --- | --- |
| CACAAGCA | -0.0847 |
| ATTGATTA | 0.338 |
| CCTCGGCA | 0.282 |
| AAGTGCCC | 0.079 |
| CGCCTTAC | 0.405 |
| AGCCGAGG | 0.142 |
| TGGGCACA | 0.135 |
| AAACGGGT | 0.188 |
| GCTGCTGA | 0.189 |
| CATATATA | 0.256 |
| CCCTATTC | -0.0984 |
| AGAAGTTC | 0.0255 |
| GGCATCGA | 0.327 |
| CGACGCCA | 0.106 |
| AACACGGC | 0.449 |
| GAGAGGCA | 0.208 |
| AGTCTCCC | -0.272 |
| ACCTGATG | -0.102 |
| ACCGTGGG | -0.27 |
| CCGGCTCG | -0.0179 |
| CATTGCCG | 0.358 |
| CACCATTC | 0.0105 |
| CCCCGTCA | -0.177 |
| CTAGGTCC | -0.102 |
| CCGCCGCA | 0.402 |
| GTAACTAA | 0.0925 |

| Sequence | PBM E-score |
| --- | --- |
| GGGGCACA | 0.0124 |
| AGCGTGCC | 0.126 |
| AGGTGAGA | -0.0297 |
| GTGCCCAC | -0.00488 |
| ATTCGCCG | 0.328 |
| AACACGGA | 0.199 |
| ACCGTAAA | 0.0391 |
| AAAACATG | -0.00948 |
| AAAGCCGG | 0.135 |
| CAGACGCC | 0.114 |
| CGGCAAGC | 0.124 |
| AACCGCCA | -0.153 |
| CTACGGCA | 0.473 |
| GCGCCGAA | 0.389 |
| GATCGCAA | 0.0331 |
| CGCAAAGC | 0.126 |
| ATGGCGAA | 0.139 |
| GGCGGCAC | 0.446 |
| CCGAGGCA | 0.179 |
| CAACGCAC | 0.0556 |
| AAAGCGGG | -0.19 |
| CTGCCGCC | 0.226 |
| CTCCCTGC | -0.293 |
| AGGCTCTC | -0.137 |
| GCAAGCTA | -0.0537 |
| CAAGGCAA | 0.264 |

| Sequence | PBM E-score |
| --- | --- |
| GTCTAAGA | 0.0284 |
| AGGCATTA | 0.228 |
| AGACGGCG | 0.463 |
| GAGGTCAC | -0.123 |
| ACCTAGAT | -0.159 |
| AAGGCAAT | 0.253 |
| CAGTGCCC | 0.108 |
| CAACGGCC | 0.173 |
| AACACGGG | 0.116 |
| GGCACCAA | 0.393 |
| GACGGGAC | -0.203 |
| AGCAGCGC | 0.0916 |
| CCTGCCGC | 0.226 |
| CGGCGCCC | 0.38 |
| CCACGGCC | 0.185 |
| CCCCTTAA | -0.172 |
| GTTGAATA | 0.0719 |
| AGTGCCGG | 0.211 |
| AGTTTTGC | 0.203 |
| GGGCTCTA | -0.0132 |
| TCACGGCA | 0.401 |
| AGGTTGCC | -0.0941 |
| AGCATTAC | -0.0767 |
| CGTCAGAG | -0.0954 |
| ACGCACGG | 0.419 |
| ACTACGGA | -0.0355 |

| Sequence | PBM E-score |
| --- | --- |
| CGGCGTCA | 0.399 |
| AACGGCTG | 0.0994 |
| ACCAGGGT | -0.398 |
| CGCGCCTA | 0.313 |
| AGACTCAG | -0.133 |
| GCCGCGCC | 0.46 |
| CGCCGTTC | 0.464 |
| CGCCGTAG | 0.465 |
| GTGGCGTA | 0.0488 |
| AAAAGCTC | -0.131 |
| AGGCGCGA | 0.392 |
| TAGGCACA | 0.132 |
| CAAGAGTC | -0.177 |
| CATGTAGG | -0.00116 |
| CGCTAGGA | -0.0128 |
| GACGGCTA | 0.235 |
| GATGTGCC | 0.185 |
| CCCGGGCC | -0.151 |
| CCGGCGCA | 0.121 |
| CACCGTAA | 0.00961 |
| CAAGCGGG | -0.168 |
| TAGGGCGA | 0.178 |
| GCGTACAA | 0.167 |
| GCCGTGGA | 0.402 |
| CTAGACGA | 0.105 |
| CCTTAACC | -0.221 |

| Sequence | PBM E-score |
| --- | --- |
| ACGCCTTG | 0.348 |
| AGGCGAAC | 0.145 |
| ATATATAT | 0.303 |
| GATGCCGC | 0.466 |
| CGGCTCTA | 0.425 |
| CACCGTCG | -0.114 |
| CCCCGCCG | 0.0774 |
| CGCGGAGA | 0.109 |
| AGTCCTTG | -0.0837 |
| AACAAATT | 0.232 |
| GCCTTGTA | 0.354 |
| GTAGATGA | 0.0463 |
| CGAGAAGC | -0.112 |
| ATACGGCC | 0.406 |
| AGTGCCAC | 0.242 |
| CTGCGCCA | 0.106 |
| GTTTATTA | 0.0702 |
| GTGCTGCA | 0.0505 |
| CGAACAGA | 0.0325 |
| AACGCGGC | 0.443 |
